Source: PubChem BioAssay (National Center for Advancing Translational Sciences (NCATS))
An excerpt weighted towards active compounds, which were near 2.4% of everything screened.
B2AR arrestin: agonists driving beta-arrestin recruitment to human beta2-adrenergic receptor; beta-arrestin recruitment to beta2AR, cell-based reporter; Potency, µM (doses to about 46.1 µM), for the others: at the top dose activation, actives largely listed as activators; 330,000 tested, 0.02% active;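 also: potency is read from the fitted curve at half-maximal effect; 0% = DMSO controls and full agonism = EC100 isoproterenol or metaproterenol; nearly all actives have a fitted effect of over 65% in size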
Target sequence (P07550 whole entry, looked up): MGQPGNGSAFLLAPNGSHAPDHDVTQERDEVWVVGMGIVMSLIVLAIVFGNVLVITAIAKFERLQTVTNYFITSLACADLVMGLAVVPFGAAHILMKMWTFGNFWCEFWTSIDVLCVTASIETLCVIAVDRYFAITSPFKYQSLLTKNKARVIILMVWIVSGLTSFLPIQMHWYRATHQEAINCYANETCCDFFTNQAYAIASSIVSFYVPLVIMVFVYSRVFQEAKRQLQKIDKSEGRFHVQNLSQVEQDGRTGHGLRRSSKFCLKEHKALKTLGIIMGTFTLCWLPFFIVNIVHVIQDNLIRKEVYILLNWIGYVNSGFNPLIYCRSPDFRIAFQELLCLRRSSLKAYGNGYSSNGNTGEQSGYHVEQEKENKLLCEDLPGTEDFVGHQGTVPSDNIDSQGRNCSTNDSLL
D2 PAM-1: positive allosteric modulators of human D2 dopamine receptor | P14416 | potentiation, % (test concentration not listed) | AID 624464 | 360,000 tested, 0.23% active | DiscoveRx D2 beta-arrestin cells, luminescence, 90 min; 100% = 57 uM dopamine signal; in the data active = potentiation above about 50%; inconclusive = mostly about 30% to 49%
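D2 cells co-treated with compound plus 50 nM dopamine (EC20) for 90 min at 37 deg C to detect potentiation. Beta-arrestin recruitment was read as enzyme-fragment luminescence after 1 h at ambient temperature. Full response was set by 57 uM dopamine.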
D2 ag-1: agonists of human D2 dopamine receptor (beta-arrestin) | activation, % (concentration not given with the values) | P14416 | 360,000 tested, 0.084% active | DiscoveRx PathHunter D2 beta-arrestin, luminescence, 90 min; 100% = 57 uM dopamine signal; in the data active = activation above about 40%; inconclusive = between about 15% and that limit
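Agonist mode: compounds alone added to overnight-plated D2 PathHunter cells for 90 min at 37 C, with 57 uM final dopamine (EC100) defining full response. Beta-arrestin recruitment detected by chemiluminescent reagent, read after 1 h at ambient temperature.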
D2 antagonist: antagonists of human D2 dopamine receptor; P14416; HEK293 TREx D2 cells, calcium flux, dopamine EC80; inhibition, % at 10 µM; 340,000 tested, 2% active; in the data active = inhibition above about 30%; inactive = below that, where a call was filed; also: 0% is about no effect
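Calcium mobilization kinetics were recorded at 1 s intervals in tetracycline-induced HEK293 T-REx D2 cells, first for 180 s after compound addition and then 180 s after EC80 dopamine.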
D2 ag-2: agonists of human D2 dopamine receptor | P14416 | 340,000 tested, 0.53% active | HEK293 T-REx D2 cells, calcium flux agonist mode | activation, % at 2 µM;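 active = activation over 3 SD above normal in the single-dose calcium agonist read, cut at about 30% in these data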; also: 0% is about no effect
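HEK293 Trex D2 cells, tetracycline-induced, o/n 30 C 5% CO2; no-wash Ca dye, RT 30–90 min; 10-cycle baseline, 23 nl cpd added, kinetic Ca read 180 s; agonist hits = positive Ca response.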
D2 PAM-2: positive allosteric modulators of human D2 dopamine receptor; HEK293 T-REx D2, calcium flux, EC20 dopamine potentiation; potentiation, % at 10 µM; 340,000 tested, 0.34% active; AID 485347;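 active = potentiation over 3 SD above the plate norm, cut at about 30% in these data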; also: 0% is about no effect
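Calcium flux readout, no-wash dye, 1 read/s. Inducible HEK293 Trex D2 line, overnight 30 C. Compound alone 180 s (agonist flags), then EC20 dopamine, another 180 s to score potentiation.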
D3 arrestin ag: activates human D3 dopamine receptor beta-arrestin recruitment. shares compounds with D2 ag-2. DiscoveRx D3 beta-arrestin cells, luminescence, 90 min. Potency, µM (highest dose often 76.9 µM), for inactives: at the highest dose activation, hits mostly activators. 2,300 tested, 4% active. AID 720506;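 also: potency is read from the fitted curve at half-maximal effect; 100% = dopamine control response; nearly all actives have a fitted effect of over 70% in size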
D2 ag-3: activates human D2 dopamine receptor in D3 counterscreen | shares compounds with D2 ag-2 | DiscoveRx PathHunter D2 beta-arrestin, luminescence, 90 min; response scale: percent relative to full dopamine signal | Potency, µM (series often up to 76.9 µM), for inactives: top-dose activation, usual class: activators | 2,300 tested, 5.9% active | AID 720507; also: potency is read from the fitted curve at half-maximal effect; % of control where 0% means no effect; nearly all actives have a fitted effect of over 70% in size
Numbers without * were called inactive; ? = inconclusive; · = not tested or not shown. Unless noted, calls follow the shape of the dose curve; as a rule, active = well fitted activation curve with a large enough effect; inconclusive = small, poorly fitted or top-dose-only effect; inactive = flat fitted curve, though single readings scatter.

SMILES	B2AR arrestin	D2 PAM-1	D2 ag-1	D2 antagonist	D2 ag-2	D2 PAM-2	D3 arrestin ag	D2 ag-3
O=C(NCC(c1ccco1)N1CCN(c2ccccc2)CC1)c1ccco1 (centres undefined)	0%	10	13	40*	12	-8	?	?
Cc1cc(C)c(C)c(OCC(O)CN2CCN(c3ccccn3)CC2)c1 (centres undefined)	0%	-3	48*	92*	66*	-29	4µM*	4µM*
COc1ccc(NC(=O)CCC(=O)N2CCCC2)c([N+](=O)[O-])c1	0%	-7	1	8	0	1	·	·
C[C@@H]1C=C(C(=O)N2CCN(C)CC2)O[C@H](OCc2ccc(CO)cc2)C1	-1%	-3	0	6	0	1	·	·
Cc1cc(C(=O)NC2CCCN(Cc3ccccc3F)C2)no1 (centres undefined)	-1%	-12	2	-6	0	0	·	·
COC(=O)c1cc2c(ccn2-c2ccc(F)cc2)n1Cc1ccc(OC)cc1	0%	-6	4	28	5	3	-14%	?
CC(C)(C)c1ccc(OCC(O)CN2CCN(c3ccccn3)CC2)cc1 (centres undefined)	0%	55*	?	87*	86*	-21	?	16µM*
O=[N+]([O-])c1ccc(O)c(-c2cc(C(F)(F)F)nc(-c3ccccc3)n2)c1	-1%	7	0	21	14	-5	?	2%
O=C(NCC1COc2ccccc2O1)c1ccc(Cl)c(S(=O)(=O)N2CCCC2)c1 (centres undefined)	0%	-1	2	3	1	9	·	·
O=C(CCN1CCN(c2ccccc2)CC1)N/N=C/c1ccc([N+](=O)[O-])o1	0%	6	?	70*	86*	-18	0%	11µM*
CSc1ccc(NC(=O)NCCCN2CCN(c3ccccc3F)CC2)cc1	0%	3	?	100*	69*	-20	?	?
CC(=O)c1cccc(OCC(O)CN2CCN(C(=O)c3ccco3)CC2)c1 (centres undefined)	0%	2	?	·	·	·	18%	?
COc1cc(C(=O)NCCNC(=O)C2CCCNC2=O)cc(OC)c1OC (centres undefined)	0%	-4	-8	-5	0	-7	·	·
CN(C)S(=O)(=O)c1cccc(NC(=S)NNC(=O)c2cc3ccccc3cc2O)c1	-1%	-6	-7	56*	72*	-23	-8%	-8%
Cc1ccccc1OCCC(=O)OCC(=O)NNC(=O)c1cccs1	1%	-4	6	·	·	·	-5%	4%
COc1cc2c(C#CCCO)c(-c3ccc(C#N)cc3)oc(=O)c2cc1OC	0%	0	0	26	0	-10	8%	-1%
CCCOC(=O)c1ccc(-c2ccc(C=O)o2)cc1	-1%	12	-2	-2	-1	-5	·	·
O=C1CCN(S(=O)(=O)c2ccc(Cl)cc2)CC1	2%	6	3	-15	0	12	·	·
CC[n+]1c(/C=C/C=C/N(C(C)=O)c2ccccc2)sc2cc(OC)ccc21	3%	-30	12	15	73*	-14	21%	?
CC(C)CCOP(=O)(c1ccc(N(C)C)cc1)C(O)c1ccccc1F (centres undefined)	-1%	-6	-2	·	·	8	·	·
COc1cccc(CN2CCC(C(=O)N3CCN(c4ccccc4F)CC3)CC2)c1OC	0%	-8	3	-14	27	9	2%	8%
O=C(CCNS(=O)(=O)c1cccc2nonc12)NC1CCCCCC1	0%	-15	-1	0	0	5	·	·
O=C(c1ccco1)N1CCN(CCOCCOc2cccc3ccccc23)CC1	0%	20	?	77*	66*	-18	7.9µM*	25µM*
COCC(C)N1CCC(n2nccc2NC(=O)c2ccc3c(c2)OCO3)CC1 (centres undefined)	0%	4	0	10	0	-12	·	·
Cc1ccc(C(=O)CN2CCN(c3ccccn3)CC2)c(C)c1	0%	4	?	·	·	·	?	?
SMILES	B2AR arrestin	D2 PAM-1	D2 ag-1	D2 antagonist	D2 ag-2	D2 PAM-2	D3 arrestin ag	D2 ag-3
Cc1nc(Nc2cnc(/C=C/c3cc(C(=O)Nc4cccc(C(F)(F)F)c4)ccc3C)cn2)cc(N2CCNCC2)n1	-1%	-16	0	·	·	·	·	·
O=[N+]([O-])c1ccc(C(O)CN2CCN(c3ccccc3)CC2)cc1 (centres undefined)	0%	-4	?	46*	60*	-20	?	?
COc1ccc(CC(=O)Nc2ccc(F)c(F)c2F)cc1S(=O)(=O)N1CCOCC1	0%	-3	-2	6	1	5	4%	7%
O=C(NCCCN1CCCC1=O)Nc1ccc(Cl)cc1	·	-7	0	·	·	·	·	·
Cc1cccc(N(C(=O)c2cnc3n(c2=O)CCS3)C2CCCCC2)c1	0%	-11	0	8	0	-8	·	·
COc1cccc(-n2sc3c(c2=S)-c2cc(OC)ccc2NC3(C)C)c1	-1%	2	-1	-7	0	6	·	·
CC(C)Sc1ncnc2c1oc1ccccc12	-1%	-15	-1	8	0	-8	-10%	-1%
CC1COc2ccccc2N1C(=O)c1ccccc1Cl (centres undefined)	0%	1	?	23	41*	-5	-5%	16%
CCOC(=O)[C@H]1[C@H]2COc3ccc(Br)cc3[C@@H]2N2C(=O)CN(Cc3ccco3)C(=O)[C@@]12C	0%	2	2	-7	1	12	-4%	-3%
O=C1C=C(c2ccccc2)C[C@@H](c2ccc(Cl)cc2)C1	4%	-5	5	11	1	4	-8%	-2%
O=S(=O)(c1ccccc1)N1CCN(Cc2ccc(Cl)cc2)CC1	0%	1	3	1	-1	7	·	·
O=C(NCc1cccc(C(F)(F)F)c1)C1CCCN(c2ncccn2)C1 (centres undefined)	-1%	-7	-3	3	67*	-33	-9%	-5%
CCc1nc(C)cn1S(=O)(=O)c1cc(C)c(OC)cc1C	0%	-2	-5	-20	64*	-22	5%	3%
CCC(CC)c1nnc(NC(=O)c2cc(-c3ccccc3)nc3ccccc23)s1	0%	-14	-1	·	·	·	-12%	-2%
COc1ccc(CN2CCN(c3ncccn3)CC2)c(OC)c1	0%	16	45*	69*	56*	-5	?	?
CC(C)CC(=O)NC(c1cccs1)c1ccc2cccnc2c1O (centres undefined)	0%	8	1	6	0	16	·	·
